This passage reports Potency and outcome results from PubChem BioAssay (Tox21).

Experiment [1] can be described thus: qHTS assay for small molecules that induce genotoxicity in human embryonic kidney cells expressing luciferase-tagged ATAD5 (AID 651632). Also: nearly all actives have a fitted effect of over 15% in size. In outline:
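Concentration-response screen for ATAD5 upregulation in HEK293T luciferase reporter cells; 16 hr treatment at 37C, then luminescence after 30 min with Amplite at room temperature.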
For orientation: In qHTS, concentration-response curves come from the screen itself.

Experiment [2] is described as follows: qHTS assay for small molecule agonists of the p53 signaling pathway - cell viability (AID 651633; calls by dose curve;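 also: p53RE-bla HCT reporter cells with a stable beta-lactamase p53 reporter; series mostly up to about 83 µM; nearly all actives have a fitted effect of over 30% in size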). In outline:
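p53RE-bla cells were treated with compound for 16 hours at 37 C. Cytotoxicity was then measured as CellTiter-Glo luminescence after 30 min at room temperature.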

A short description of experiment [3]: qHTS assay for small molecules that induce genotoxicity in human embryonic kidney cells expressing luciferase-tagged ATAD5 - cell viability (AID 651634; calls by dose curve; also: nearly all actives have a fitted effect of over 25% in size). In outline: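 15.5 hr compound or vehicle exposure of HEK293T cells expressing luciferase-tagged ATAD5 at 37C; live-cell protease activity is read by fluorescence after 30 min of CellTiter-Fluor.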
Experiment [4] in a line: qHTS assay for small molecule disruptors of the mitochondrial membrane potential - cell viability (AID 720634; calls by dose curve;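 also: human HepG2 liver cancer cells; series mostly up to about 83 µM; nearly all actives have a fitted effect of over 20% in size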). Summed up:
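In this qHTS format, HepG2 cells plated overnight were pinned with compound, incubated 1 hr, and assayed for ATP luminescence with CellTiter-Glo after m-MPI dye addition.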

Experiment [5] in a line: qHTS assay for small molecule disruptors of the mitochondrial membrane potential (AID 720635). Also: potency is read from the fitted curve at half-maximal effect. Summed up: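 HepG2 cells exposed to compound 1 hr at 37C, then Mito-MPS dye 30 min. Ratio read of aggregate (540/590 nm) versus monomer (490/535 nm) fluorescence.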
Experiment [6] is described as follows: qHTS assay to test for compound auto fluorescence at 590 nm (red) in HepG2 cells (AID 720674). In outline: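 HepG2 cells, 2,000 per well in MEM with 10% FBS, attached overnight at 37 C, then got 23 nL compound or DMSO. After 1 hr at 37 C, 5% CO2, red fluorescence was read at 540/590 nm against Rose Bengal sodium as reference.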
The nature of experiment [7]: qHTS assay to test for compound auto fluorescence at 535 nm (green) in HepG2 cells (AID 720675).
A short description of experiment [8]: qHTS assay to test for compound auto fluorescence at 460 nm (blue) in HEK293 cells (AID 720678). In outline:
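Blue-channel (Ex/Em 405/460 nm) intensity measured in HEK293 cultures after overnight compound exposure at 37C; signal expressed relative to triamterene. Cells plated 2,000 per well in 10% dialyzed FBS medium and allowed 4-5 hr to attach.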

A short description of experiment [9]: qHTS assay to test for compound auto fluorescence at 590 nm (red) in HEK293 cells (AID 720679). Summed up: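 Red-channel autofluorescence (Ex/Em 540/590 nm; Rose Bengal sodium reference) was measured after overnight 37C, 5% CO2 exposure of attached HEK293 cells, 2,000 per well in medium with 10% dialyzed FBS.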
Experiment [10] can be described thus: qHTS assay to test for compound auto fluorescence at 535 nm (green) in HEK293 cells (AID 720680).
Experiment [11] is described as follows: qHTS assay to test for compound auto fluorescence at 460 nm (blue) in HEK293 cell free culture (AID 720681). Summed up: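 Compounds were added to cell-free DMEM with 10% FBS and fluorescence read directly. The blue channel used 405 nm excitation and 460 nm emission, with triamterene as the reference fluorophore.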
The nature of experiment [12]: qHTS assay to test for compound auto fluorescence at 535 nm (green) in HEK293 cell free culture (AID 720682). Summed up:
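No cells present: wells hold DMEM supplemented with 10% FBS, into which compound or vehicle is pinned. Green emission is then recorded (485 nm excitation, 535 nm emission) and scaled to fluorescein.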

The nature of experiment [13]: qHTS assay to test for compound auto fluorescence at 590 nm (red) in HEK293 cell free culture (AID 720683). In outline:
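Cell-free wells of DMEM with 10% FBS received compound, and intrinsic fluorescence was read at excitation/emission 540/590 nm. Values expressed as equivalence to Rose Bengal sodium.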

A short description of experiment [14]: qHTS assay to test for compound auto fluorescence at 590 nm (red) in HepG2 cell free culture (AID 720684). In outline: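 Auto fluorescence equivalency versus Rose Bengal sodium, red channel Ex/Em 540/590 nm; compounds in cell-free MEM/10% FBS; DMSO vehicle control.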
Experiment [15] can be described thus: qHTS assay to test for compound auto fluorescence at 460 nm (blue) in HepG2 cell free culture (AID 720685). In outline:
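Cell-free plates of MEM plus 10% FBS received 23 nL compound or DMSO vehicle; blue-channel (405/460 nm) intensity scored against triamterene as reference fluorophore.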

Experiment [16] can be described thus: qHTS assay to test for compound auto fluorescence at 535 nm (green) in HepG2 cell free culture (AID 720686).
A short description of experiment [17]: qHTS assay to test for compound auto fluorescence at 460 nm (blue) in HepG2 cells (AID 720687). In outline: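 HepG2 cells in MEM with 10% FBS, attached overnight at 37 C, were exposed to compound or DMSO for 1 hr at 37 C, 5% CO2. Blue fluorescence was read at 405/460 nm, with triamterene as reference fluorophore.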
For experiment [18], the target named is Glucocorticoid receptor (Homo sapiens) (UniProt P04150). As to the kind of experiment: qHTS assay to identify small molecule agonists of the glucocorticoid receptor (GR) signaling pathway (AID 720691; active = well fitted activation curve with a large enough effect in the signal ratio in the repeat runs, not every such curve was filed as active; the % refers to the signal ratio). In outline:
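Measures GR pathway activation through a GRE-beta-lactamase reporter stably integrated in HeLa cells, with 18 h compound treatment at 37 C and fluorescence detection using a FRET substrate.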

Experiment [19] has the same target. The experiment in a line: qHTS assay to identify small molecule antagonists of the glucocorticoid receptor (GR) signaling pathway (AID 720692; active = well fitted inhibition curve with a large enough effect in the signal ratio in the repeat runs, not every such curve was filed as active; the % refers to the signal ratio). In outline: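 Tox21 10K library screened in concentration-response for blockade of dexamethasone (5 nM final)-induced GRE-bla reporter activity in HeLa cells; 18 h treatment, fluorescence read.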

The structures appear in SMILES notation. Results filed as inconclusive are left out. Calls of active or inactive are those of the source. Unless noted, calls follow the shape of the dose curve; as a rule, active = well fitted curve in the direction sought with a large enough effect in the repeat runs; inconclusive = weak or mixed curves; inactive = no such curve, though single readings can be large; an effect the other way counts as inactive or inconclusive.

Sequence of Glucocorticoid receptor (Homo sapiens) (P04150 whole entry, looked up): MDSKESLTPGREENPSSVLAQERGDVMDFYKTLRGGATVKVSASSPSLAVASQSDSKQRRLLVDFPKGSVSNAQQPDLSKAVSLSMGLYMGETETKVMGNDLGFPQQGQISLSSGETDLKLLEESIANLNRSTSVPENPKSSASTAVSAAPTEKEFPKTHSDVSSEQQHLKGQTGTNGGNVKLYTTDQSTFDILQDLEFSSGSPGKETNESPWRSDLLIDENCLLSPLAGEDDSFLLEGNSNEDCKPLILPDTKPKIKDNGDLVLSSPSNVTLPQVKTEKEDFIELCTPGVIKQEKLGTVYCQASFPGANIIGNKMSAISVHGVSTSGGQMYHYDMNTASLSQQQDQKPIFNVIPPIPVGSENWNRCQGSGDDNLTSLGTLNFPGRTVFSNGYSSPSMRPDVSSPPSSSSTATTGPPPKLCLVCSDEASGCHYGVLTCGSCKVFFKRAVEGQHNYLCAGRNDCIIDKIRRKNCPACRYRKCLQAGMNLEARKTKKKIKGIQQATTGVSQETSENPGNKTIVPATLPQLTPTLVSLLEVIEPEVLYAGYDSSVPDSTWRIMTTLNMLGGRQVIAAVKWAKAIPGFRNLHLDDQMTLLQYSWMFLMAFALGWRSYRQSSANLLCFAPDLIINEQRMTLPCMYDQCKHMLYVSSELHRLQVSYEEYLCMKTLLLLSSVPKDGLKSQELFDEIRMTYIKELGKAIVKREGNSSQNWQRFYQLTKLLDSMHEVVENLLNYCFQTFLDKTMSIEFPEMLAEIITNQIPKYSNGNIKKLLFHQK

Turning to `CCCCc1ccc(O)cc1`, the Potency entry in experiment [1], in [2], in experiment [3], in experiment [4] and in experiment [19] was “inactive” throughout. Further, the Potency in experiment [5] is 48.5 µM (active). Besides, the compound was classed as inactive in [6], in experiment [7], in [8], in experiment [9], in experiment [10] and in experiment [11]. Also, the compound was classed as inactive in experiment [12], in experiment [13], in [14], in experiment [15], in experiment [16] and in [17]. Also, the compound was classed as inactive in experiment [18].

`OCCBr`: the Potency result in [1], in experiment [2], in experiment [3] and in experiment [5] was “inactive” throughout. The result in experiment [6], in experiment [7], in experiment [8], in experiment [9], in experiment [11] and in [12] was inactive. Moreover, the result in experiment [13], in experiment [14], in experiment [15], in [16], in [17] and in experiment [18] was inactive.

Turning to `CSc1nc(N=[N+]=[N-])nc(NC(C)C)n1`, the Potency result in experiment [1], in [2], in [3], in experiment [4] and in experiment [5] was “inactive” throughout. The call in experiment [6], in experiment [7], in experiment [9], in [10], in experiment [11] and in experiment [13] was inactive. The outcome in experiment [14], in experiment [15], in [16] and in [17] was inactive.

As for `CCN(CC)C(C)C(=O)c1ccccc1` (stereo unspecified), the Potency result in experiment [1], in experiment [2], in experiment [3], in experiment [4] and in experiment [5] was “inactive” throughout. The call in experiment [6], in [7], in experiment [9], in experiment [10], in [11] and in experiment [13] was inactive. For the same compound, the compound was called inactive in experiment [14], in [15] and in [17].

As for `CNC(=O)Oc1c(C(C)(C)C)cc(C)cc1C(C)(C)C`, the Potency result in experiment [1], in [2], in [3] and in experiment [4] was “inactive” throughout. For the same compound, the compound was called inactive in experiment [6], in [7], in experiment [8], in experiment [9], in [10] and in experiment [11]. The compound was called inactive in experiment [13], in experiment [14], in [15], in experiment [16] and in [17].

Take `CC(C)CP(=S)(S)CC(C)C`: the Potency entry in experiment [1], in [2], in experiment [3], in experiment [4] and in [19] was “inactive” each time. For the same compound, the result in experiment [6], in experiment [7], in [9], in [11], in [12] and in experiment [13] was inactive. Moreover, the result in [14], in experiment [15], in experiment [16], in experiment [17] and in experiment [18] was inactive.

For the compound `COP(=S)(OC)Oc1c(Cl)cc(C)cc1Cl`, the Potency result in experiment [1], in [2], in [3], in experiment [4] and in experiment [19] was “inactive” throughout. In addition, the Potency in experiment [5] was 24.3 µM (active). In addition, the call in experiment [6], in experiment [7], in [8], in [9], in experiment [10] and in [11] was inactive. Further, the call in experiment [12], in experiment [13], in experiment [14], in [15], in experiment [16] and in experiment [17] was inactive. In experiment [18], the outcome was inactive.

For `CCOP(=S)(OCC)SCSc1ccc(Cl)cc1`, the Potency result in [1], in experiment [2], in experiment [3], in experiment [4] and in experiment [5] was “inactive” each time. For the same compound, the outcome in [6], in experiment [7], in experiment [9], in experiment [10], in [11] and in experiment [12] was inactive. Moreover, the compound was called inactive in experiment [13], in [14], in experiment [15], in experiment [16], in experiment [17] and in [18].

In the case of `CN1CCN(C(=O)O[C@H]2c3nccnc3C(=O)N2c2ccc(Cl)cn2)CC1`, the Potency entry in experiment [1], in [2], in experiment [3] and in experiment [4] was “inactive” in each case. In addition, the call in experiment [6], in [7], in experiment [8], in experiment [9], in experiment [10] and in [11] was inactive. Also, the outcome in experiment [12], in experiment [13], in [14], in experiment [15] and in experiment [17] was inactive.
